# Laboratory results: PubChem BioAssay AID652115 (Broad Institute, 2013)
# Out of some 330,000 compounds screened, about 3,800 (1.2%) were called active. The list comes from a sample in which actives are over-represented; it also holds similar structures and randomly drawn compounds. Values without a mark were called inactive. No stated cut-off is given here; in the data, active means inhibition above about 15%; inconclusive means no clear call, values can overlap the other calls; inactive means below that.
# Biological target: NAD-dependent protein deacylase sirtuin-5, mitochondrial (Homo sapiens) (UniProt Q9NXA8)
# Experiment: blockers of sirtuin-5 deacylase activity – biochemical, fluorescence imaging, single point, set 5, primary screen (AID 652115)
# Details: Purified SirT5, succinyl-peptide AMC, trypsin-coupled fluorescence; at 15 µM; stronger effect = higher value
# NAD-dependent protein deacylase sirtuin-5, mitochondrial (Homo sapiens), sequence (Q9NXA8 whole entry, looked up): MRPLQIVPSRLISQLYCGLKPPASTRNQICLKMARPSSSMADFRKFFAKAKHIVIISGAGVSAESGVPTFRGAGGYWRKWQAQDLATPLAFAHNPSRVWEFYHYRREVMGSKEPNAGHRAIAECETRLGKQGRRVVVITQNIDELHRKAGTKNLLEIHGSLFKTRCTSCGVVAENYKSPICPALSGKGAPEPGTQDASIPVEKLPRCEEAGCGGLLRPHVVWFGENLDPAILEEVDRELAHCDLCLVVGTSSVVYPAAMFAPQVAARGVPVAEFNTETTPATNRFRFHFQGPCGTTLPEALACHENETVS
row,SMILES,inhibition
1,C[C@@H]1CN([C@@H](C)CO)C(=O)c2cccc(NC(=O)c3cnccn3)c2O[C@H]1CN(C)Cc1ccc(-c2ccccc2)cc1,-1.19%
2,COc1ccc2c3c(n(C)c2c1)[C@@H](CO)N(C(=O)Nc1cccc(F)c1)CC31CCN(Cc2nccs2)CC1,35.6% (active)
3,COC1=C/C(=C/c2c(N)n3nc(CC(=O)N4CCOCC4)sc3nc2=O)C=CC1=O,15.9% (active)
4,CCOC(=O)c1ccc(Nc2cc3ccccc3c(=O)[nH]2)cc1,-0.372%
5,O=C(c1cccs1)N(Cc1cc2ccccc2[nH]c1=O)CC1CCCO1 (stereo not given),0.632%
6,Cc1noc(C)c1NC(=O)N(C)C[C@H]1OCCCC[C@@H](C)Oc2ccc(NC(=O)NC(C)C)cc2C(=O)N([C@@H](C)CO)C[C@H]1C,1.72%
7,CN(C)CC(=O)Nc1ccc2c(c1)[C@H]1C[C@H](CC(=O)NCc3ccc4c(c3)OCO4)O[C@@H](CO)[C@H]1O2,0.927%
8,Cc1ccc(NC(=O)c2csc3c2CCCC3)cc1,-2.6%
9,C[C@H]1CCCCO[C@@H](CN(C)C(=O)c2ccccc2)[C@@H](C)CN([C@@H](C)CO)C(=O)c2cc(NS(=O)(=O)c3ccccc3)ccc2O1,0.494%
10,C[C@@H]1CCCCO[C@@H](CN(C)Cc2ccc3c(c2)OCO3)[C@@H](C)CN([C@@H](C)CO)C(=O)c2cc(NC(=O)Nc3ccccc3)ccc2O1,0.341%
11,O=C(C[C@H]1C[C@H]2c3cc(NC(=O)C4CCC4)ccc3O[C@H]2[C@@H](CO)O1)NCc1ccc(Cl)cc1,0.855% (active)
12,C[C@@H]1CN([C@H](C)CO)C(=O)c2cc(NS(=O)(=O)c3cccs3)ccc2O[C@@H](C)CCCCO[C@H]1CN(C)Cc1ccc(C(F)(F)F)cc1,13.1%
13,CN(C)C(=O)C[C@@H]1CC[C@@H](NC(=O)NC2CCCC2)[C@@H](CO)O1,1.11%
14,O=C(Cc1ccncc1)N[C@H]1CC[C@H](CCn2cc(-c3ccccc3F)nn2)O[C@@H]1CO,25.2% (active)
15,CCNC(=O)C[C@@H]1CC[C@@H]2[C@@H](COc3ccc(NC(C)=O)cc3C(=O)N2C)O1,1.4%
16,CCCC(=O)Nc1ccc2c(c1)C(=O)N(C)C[C@H](OC)[C@@H](C)CN(C(C)=O)[C@H](C)CO2,0.113%
17,C[C@@H]1CN([C@@H](C)CO)S(=O)(=O)c2ccc(-c3cccc(F)c3)cc2O[C@@H]1CN(C)S(=O)(=O)c1ccccc1,12%
18,O=C(C[C@H]1CC[C@H]2[C@@H](COC[C@@H](O)CN2C(=O)c2ccc3c(c2)OCO3)O1)NC1Cc2ccccc2C1,-1.48%
19,COc1ccccc1CN1[C@H](CO)[C@H](c2ccccc2)C12CN(C(=O)c1ccccn1)C2,-0.913%
20,COCC(=O)N(C)C[C@@H]1Oc2cc(C#Cc3cccnc3)ccc2S(=O)(=O)N([C@H](C)CO)C[C@H]1C,-3.01%
21,COc1ccc2c3c([nH]c2c1)[C@H](CO)N(C(=O)C1CCCCC1)CC31CCN(C(=O)c2ccncc2)CC1,-1.36%
22,Cc1cc(C=O)c(C)n1-c1ccc(NC2CCCCC2)c([N+](=O)[O-])c1,2.63%
23,COc1ccc2c3c([nH]c2c1)[C@@H](CO)N(S(C)(=O)=O)CC31CN(CC2CC2)C1,1.2%
24,COCC(=O)N1CC(=O)N2[C@H](CO)[C@@H](c3ccc(C#CC4CCCC4)cc3)[C@H]2C1,0.692%
25,Cc1ccc(S(=O)(=O)N(C)C[C@@H]2OCc3ccccc3-c3c(n(C)c4ccccc34)C(=O)N([C@@H](C)CO)C[C@@H]2C)cc1,17.7% (active)

row,SMILES,inhibition
1,C#CCOc1ccc(/C=C2/C(=O)NN(c3ccccc3)C2=O)cc1OC,98.1% (active)
2,O=C([C@@H]1[C@@H](CO)[C@@H]2Cn3c(ccc(-c4ccccc4)c3=O)[C@H]1N2CCC(F)(F)F)N1CCCCC1,-29.7%
3,CCC(=O)N1[C@@H]2c3ccc(-c4ccc(F)cc4)c(=O)n3C[C@H]1[C@H](CO)[C@H]2C(=O)N(C)C,-32.2%
4,C=CC1=C(C(=O)O)N2C(=O)[C@@H](NC(=O)/C(=N/OCC(=O)O)c3csc(N)n3)[C@H]2SC1,30.9% (active)
5,C[C@@H]1CN([C@H](C)CO)C(=O)c2cccc(NC(=O)c3cnccn3)c2O[C@@H]1CN(C)Cc1ccc(C(=O)Nc2ccccc2N)cc1,15.1% (active)
6,COc1ccc(NC(=O)CSc2ccc(-c3ccco3)nn2)c(OC)c1,-1.12%
7,COc1ccc(S(=O)(=O)N(C)C[C@@H]2OCCCC[C@H](C)Oc3ccc(NC(=O)NC(C)C)cc3C(=O)N([C@@H](C)CO)C[C@@H]2C)cc1,0.637%
8,Cc1noc(C)c1NC(=O)N(C)C[C@@H]1Oc2cc(C#CCC(C)C)ccc2S(=O)(=O)N([C@H](C)CO)C[C@@H]1C,10.8%
9,C[C@@H]1CCCCO[C@@H](CN(C)Cc2ccc3c(c2)OCO3)[C@H](C)CN([C@@H](C)CO)C(=O)c2cc(NS(C)(=O)=O)ccc2O1,-3.83%
10,Cc1ccc(S(=O)(=O)N(C)C[C@H]2OCCCC[C@@H](C)Oc3ccc(NS(C)(=O)=O)cc3C(=O)N([C@H](C)CO)C[C@@H]2C)cc1,-1.35%
11,COCCNC(=O)C[C@H]1C[C@H]2c3cc(NS(C)(=O)=O)ccc3O[C@H]2[C@H](CO)O1,-4.62%
12,O=C(C[C@@H]1CC[C@@H](NS(=O)(=O)c2ccc(F)cc2)[C@H](CO)O1)NCc1ccc(Cl)c(Cl)c1,-7.51%
13,C[C@H](CO)N1C[C@H](C)[C@@H](CN(C)C(=O)Cc2ccncc2)Oc2ncc(C#CCN(C)C)cc2C1=O,6.32%
14,Cn1nnnc1SCC(=O)Nc1sccc1C(N)=O,-1.15%
15,Cc1occc1C(=O)NNC(=S)NCC(C)C,19.4% (active)
16,COCC(=O)Nc1ccc2c(c1)C(=O)N(C)C[C@@H](OC)[C@@H](C)CN(C(=O)Cc1ccccn1)[C@@H](C)CO2,-3.53%
17,Cc1noc(C)c1S(=O)(=O)N(C)C[C@H]1Oc2ccc(NC(=O)C3CCCCC3)cc2C(=O)N([C@H](C)CO)C[C@@H]1C,-3.3%
18,Cc1ccccc1C(=O)NCCN=C1NS(=O)(=O)c2ccccc21,1.57%
19,COc1ccccc1S(=O)(=O)N1CC[C@@H]2[C@H]1c1cc(-c3ccccc3)ccc1N[C@@H]2CO,2.02%
20,COCC(=O)N1[C@H](CO)[C@@H](c2ccccc2)C12CN(Cc1cc(F)ccc1F)C2,19% (active)
21,N#C[C@H]1[C@H](c2ccc(-c3cccc(F)c3)cc2)[C@@H](CO)N1C(=O)NC1CCCC1,3.71%
22,COc1ccc(CN(C)C[C@H]2Oc3c(NS(=O)(=O)c4ccccc4)cccc3C(=O)N([C@@H](C)CO)C[C@H]2C)cc1,26.9% (active)
23,CO[C@@H]1CN(C)C(=O)c2cc(NC(=O)C3CC3)ccc2OC[C@@H](C)N(Cc2nccs2)C[C@@H]1C,-0.135%
24,O=C(C[C@H]1CC[C@@H]2[C@H](COC[C@H](O)CN2S(=O)(=O)c2ccc(Cl)cc2)O1)N[C@@H]1CCN(Cc2ccccc2)C1,0.669%
25,Cc1noc(C)c1S(=O)(=O)Nc1ccc2c(c1)C(=O)N([C@H](C)CO)C[C@H](C)[C@H](CN(C)C(=O)NC1CCCCC1)OCCCC[C@H](C)O2,0.076%

row,SMILES,inhibition
1,COc1cc(OC)c(OC)cc1CN1CCN(C(=O)c2cccc3ccccc23)CC1,-1.16%
2,COC(=O)C[C@H]1CC[C@H]2[C@@H](COc3ccc(NC(=O)C4CC4)cc3C(=O)N2C)O1,4.29%
3,CCC(=O)N1C[C@@H](C)[C@H](OC)CN(C)C(=O)c2cc(NC(=O)NC3CCCC3)ccc2OC[C@H]1C,3.98%
4,OC[C@@H]1CN(Cc2cccs2)C[C@H](n2cnc3c(NC4CCCC4)ncnc32)O1,5.79%
5,C[C@@H]1CN([C@H](C)CO)S(=O)(=O)c2ccc(C3=CCCC3)cc2O[C@H]1CN(C)C(=O)Nc1ccc2c(c1)OCO2,7.25%
6,Cc1ccc(NC(=O)Cn2sc3ccccc3c2=O)cc1,19.6% (active)
7,CCC(=O)N1[C@@H]2CN(C(=O)Nc3ccc(Cl)cc3)c3ccccc3[C@@H]2[C@@H]1CO,-1.71%
8,C[C@@H]1CN([C@@H](C)CO)C(=O)c2c(c3ccccc3n2C)-c2ccccc2CO[C@@H]1CN(C)S(=O)(=O)c1ccc(F)cc1,3.02%
9,CO[C@@H]1CN(C)C(=O)c2cc(NS(=O)(=O)CC(F)(F)F)ccc2OC[C@H](C)N(Cc2ccccn2)C[C@@H]1C,2.12%
10,COCC(=O)Nc1ccc2c(c1)C(=O)N(C)C[C@@H](OC)[C@H](C)CN(C(=O)c1ccccn1)[C@@H](C)CO2,0.122%
11,COc1ccc(C#Cc2ccc3c(c2)[C@]2(C(=O)N3)[C@H](c3ccccc3OCCO)N3[C@H](c4ccccc4)[C@H](c4ccccc4)OC(=O)[C@H]3[C@@H]2C(=O)N2CCCCCCC2)cc1,0.608%
12,C/C=C/c1ccccc1[C@@H]1[C@@H](CO)N(S(=O)(=O)c2cccc(F)c2)[C@H]1C#N,2.5%
13,CN(C)CC(=O)N[C@H]1CC[C@H](CCNC(=O)Nc2ccc(F)cc2)O[C@H]1CO,-1.16%
14,COc1ccc(OC)c(CN2CCN(C(=O)CNC(=O)c3cc(C)cc(C)c3)CC2)c1,-1.91%
15,O=[N+]([O-])c1ccc(N2CCOCC2)cc1,-2.77%
16,COc1cccc(/C=N/Nc2ccc(S(=O)(=O)Nc3ccccc3C(=O)O)cc2[N+](=O)[O-])c1O,19% (active)
17,CN(C)CC(=O)Nc1ccc2c(c1)[C@@H]1C[C@H](CC(=O)NCc3ccc(Cl)cc3)O[C@@H](CO)[C@@H]1O2,4.86%
18,COc1ccc(S(=O)(=O)Nc2ccc3c(c2)C(=O)N([C@@H](C)CO)C[C@H](C)[C@@H](CN(C)S(=O)(=O)c2ccc(C)cc2)OCCCC[C@@H](C)O3)cc1,4.83%
19,CN(C)CC(=O)N[C@@H]1C[C@@H]2O[C@H](CO)CC[C@@H]2O[C@@H]1CCc1ccc(C#Cc2ccccc2)cc1,-2.33%
20,CN1c2ccc(-c3cccc(F)c3)cc2[C@@H]2[C@@H](CCN2C(=O)Nc2ccccc2F)[C@@H]1CO,-18.1%
21,COc1ccc2c3c(n(C)c2c1)[C@@H](CO)N(Cc1ccncc1)CC31CN(C(=O)C2CCC2)C1,2.18%
22,Cc1ccc2nc(CN(C)C(=O)[C@@H](Cc3ccccc3)NC(=O)[C@H]3O[C@@H](n4ccc(=O)[nH]c4=O)[C@H](O)[C@@H]3O)[nH]c2c1,0.009%
23,CCOC(=O)c1c(NC(=S)Nc2ccccc2C)sc2c1CCC2,22.8% (active)
24,COc1ccc(S(=O)(=O)Nc2ccc3c(c2)C(=O)N([C@@H](C)CO)C[C@H](C)[C@@H](CN(C)S(=O)(=O)c2ccc(F)cc2)OCCCC[C@H](C)O3)cc1,3.5%
25,C/C=C/c1ccc2c(c1)O[C@H](CN(C)C)[C@H](C)CN([C@H](C)CO)S2(=O)=O,-0.588%
